# Vaccinia Venus – vaccinia inhibition (Venus reporter) | Vaccinia virus Venus reporter expression, fluorescence | Potency, µM (top dose mostly 36.5 µM), for inactives: at the highest dose activity change, negative = inhibition, actives largely listed as inhibitors | 330,000 tested, 0.46% active; calls by dose curve; tested in A549 cells; further: potency means the concentration at half of the fitted maximal effect; nearly all actives have a fitted effect of over 30% in size
# Vaccinia mCherry – vaccinia inhibition (mCherry reporter). Potency, µM (top dose mostly 36.5 µM), for inactives: at the highest dose activity change, negative = inhibition, actives largely listed as inhibitors. 310,000 tested, 0.63% active. Vaccinia virus mCherry reporter infection, fluorescence; calls by dose curve; tested in A549 cells; further: potency means the concentration at half of the fitted maximal effect; nearly all actives have a fitted effect of over 35% in size
# HCMV inh – inhibitors of human cytomegalovirus; HFF cells, HCMV-luciferase reporter, 72 h; active compounds read low; activity change, negative = inhibition, % at 57.5 µM; 410,000 tested, 4.5% active; AID 1259415; in the data active means activity change below about -60%; inconclusive means no clear call, values can overlap the other calls; inactive means above about -39%
#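 Two compound doses tested in HFFs infected with HCMV-luciferase, MOI 1 PFU/cell, 72 h at 37C. Lysate luminescence read with OneGlo; data normalized against buffer-only and 10uM Salinomycin inhibitor controls.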
# TbPYK inhibitor – T. brucei pyruvate kinase inhibition | 410,000 tested, 0.12% active | Potency, µM (doses to about 76.8 µM), without a hit: at the highest dose activity, negative = inhibition, most hits filed as inhibitors | AID 624173 | TbPYK enzyme, Kinase-Glo Plus ATP luminescence, 45 min | Q57TT1; further: potency means the concentration at half of the fitted maximal effect; nearly all actives have a fitted effect of over 50% in size
#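 Luminescent Kinase-Glo Plus end-point after 45 min room-temperature reaction of T. brucei pyruvate kinase started with 130 uM ADP (final). Buffer TEA 50 mM pH 7.2 with KCl, MgCl2, BSA, Tween-20; titration-based qHTS with fitted concentration-effect curves.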
# LmPK inh – blocks Leishmania mexicana pyruvate kinase activity; Q27686; purified LmPK, Kinase-Glo ATP luminescence, 1 h; Potency, µM (titrated, usually from 57.5 µM), for inactives: at the highest dose activity change, negative = inhibition, usual class: inhibitors; 290,000 tested, 0.37% active; further: potency means the concentration at half of the fitted maximal effect
# Target sequence (Q27686 whole entry, looked up): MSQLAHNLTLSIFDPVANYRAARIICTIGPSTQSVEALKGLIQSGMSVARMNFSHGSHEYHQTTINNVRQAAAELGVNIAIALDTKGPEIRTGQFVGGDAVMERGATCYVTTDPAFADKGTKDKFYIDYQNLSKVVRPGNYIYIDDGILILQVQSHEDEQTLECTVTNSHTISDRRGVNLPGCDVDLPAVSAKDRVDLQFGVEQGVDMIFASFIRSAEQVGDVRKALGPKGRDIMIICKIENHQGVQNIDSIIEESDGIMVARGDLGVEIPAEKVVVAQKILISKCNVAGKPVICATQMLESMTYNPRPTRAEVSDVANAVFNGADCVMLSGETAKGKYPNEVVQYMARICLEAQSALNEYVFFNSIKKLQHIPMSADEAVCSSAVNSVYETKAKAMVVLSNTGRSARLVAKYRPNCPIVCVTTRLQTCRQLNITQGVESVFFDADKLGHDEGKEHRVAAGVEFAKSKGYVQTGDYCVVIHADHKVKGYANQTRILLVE
#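 ATP generated from ADP (0.1 mM) and PEP (0.5 mM) by 0.1 nM LmPK over 1 h at room temperature (pH 7.2 imidazole buffer) was detected by coupled luciferase luminescence. Values were normalized to uninhibited and no-enzyme wells.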
# An asterisk follows results filed as active; i = inactive; ? = inconclusive; . = no result shown; [ ] = dose if it differs, or a comment. Compounds with a hit are over-represented: about 5% of the library has one in this group of screens. Unless noted, the call rests on the fitted dose curve; in most records, active means well fitted curve in the direction sought with a large enough effect; inconclusive means small, poorly fitted or top-dose-only effect, or another doubt; inactive means no such curve, though single readings can be large; an effect the other way counts as inactive or inconclusive. On the % scale 0 is the no-effect control and ±100 the full control effect.
SMILES,Vaccinia Venus,Vaccinia mCherry,HCMV inh,TbPYK inhibitor,LmPK inh
CN(C)C(=O)Oc1ccc(Br)c2ccccc12,-11%,i,-2,2%,3%
Cc1ccc(-c2csc3ncnc(N4CCN(S(=O)(=O)c5ccc(C#N)cc5)CC4)c23)cc1,-19%,-27%,-8,-13%,.
c1ccc(N2CCN(c3ncnc4sc5c(c34)CCC5)CC2)cc1,-24%,?,-76*,-12%,3%
COc1ccc(NC(=O)c2oc3ccccc3c2NC(=O)c2cc(=O)c3ccccc3o2)cc1,-27%,-26%,-1,-7%,.
CCCCCCC(=O)Nc1nc(C)c(-c2csc(Nc3ccc(Cl)cc3)n2)s1,?,5µM*,.,-2%,8%
O=Nc1ccc(NOC(=O)c2ccc(Br)cc2)cc1,.,.,.,.,-25%
Cc1ccc(Cl)cc1NC(=O)CN1C(=O)CCc2ccccc21,2%,-9%,-9,0%,.
CCCc1ccc(OCC(=O)Nc2cc(S(=O)(=O)CC)ccc2O)cc1,-1%,-7%,16,-1%,-4%
CC(C)(C)C1CCC(=NNc2nc3ccccc3[nH]2)CC1 (stereo not given),-13%,-15%,-23,-2%,0%
O=C1CSC(=Nc2ccc(O)cc2)N1,.,.,25,-16%,-1%
COc1ccc(C(=O)Nc2ccc(C3(C#N)CCCC3)cc2)cc1,-8%,-16%,-75*,4%,1%
Oc1ccc(Cl)cc1Cc1cc(Cl)ccc1O,?,?,-89*,-2%,9%
O=[N+]([O-])c1ccc(Sc2ccncn2)c([N+](=O)[O-])c1,?,-27%,-86*,2%,.
CN(CC(=O)OCC(N)=O)S(=O)(=O)c1ccc(Cl)cc1,-9%,-16%,36,4%,5%
CCOC(=O)c1c(C)nc2c(c1-c1ccccc1)C(=O)c1ccccc1-2,?,?,-101*,3%,0%
CC1=Nc2cc(C(=O)NCCc3ccccc3)ccc2Sc2c(C)ccc(C)c21,-29%,-26%,-103*,0%,.
O=C(Nc1ccc2ccccc2c1)c1ccccc1O,?,?,-99*,-1%,-8%
COc1cc(C=C(c2nc3ccccc3s2)c2nc3ccccc3s2)ccc1O,i,-1%,?,-3%,0%
CC1(C(=O)Nc2ccc3nc[nH]c3c2)CCN1C(=O)CCc1ccccc1 (stereo not given),4%,-1%,-19,-4%,.
O=C(O)CC/C(=N\NC(=O)c1ccccc1)c1cccs1,-8%,-13%,-14,2%,5%
Cc1nn(-c2ccccc2)c(Cl)c1/C=N/NC(=O)c1ccco1,.,.,96,1%,-12%
CCc1cccc(NC(=O)Cn2ncn3c(cc4ccccc43)c2=O)c1,-11%,i,52,2%,-1%
CN(C)c1ccc(/C=C/c2cc[n+](C)c3ccccc23)cc1,i,i,-99*,?,?
Cc1cccc(C)c1NS(=O)(=O)c1cc2c3c(c1)CCN3C(=O)CC2,-13%,-1%,-25,-3%,.
Cc1cccc2sc(NNC(=O)c3ccc(S(=O)(=O)N4CC(C)CC(C)C4)cc3)nc12 (stereo not given),?,28µM*,-99*,-15%,2%
SMILES,Vaccinia Venus,Vaccinia mCherry,HCMV inh,TbPYK inhibitor,LmPK inh
O=C(Nc1ccccc1)c1nc[nH]c1C(=O)NCCCCCCNC(=O)c1[nH]cnc1C(=O)Nc1ccccc1,?,?,6,-9%,.
Cc1ccccc1OCC(O)Cn1c(=N)n(CCN2CCCCC2)c2ccccc21 (stereo not given),?,?,-92*,1%,.
CCCCC[C@H](O)/C=C/C1=C(CCCCCCC(=O)O)C(=O)CC1,-17%,-21%[3.33 µM],.,6%,15%
COc1ccc(-n2c(/C=C/c3ccc(O)c(OC)c3)nc3ccccc3c2=O)cc1,.,.,-99*,3%,2%
O=C(COc1ccc(F)cc1)Nc1nc(-c2ccccn2)cs1,-12%,-29%,-25,-10%,.
COc1ccc(CN2C(=O)c3ccccc3C2C(=O)NCC2CCCO2)c(OC)c1 (stereo not given),0%,.,43,0%,-5%
CN(CCN(C)c1nc(-c2cccs2)nc2ccccc12)C(=O)OC(C)(C)C,-9%,-20%,.,.,.
Cc1cc(C)c2nc(NNC(=O)c3ccc(S(=O)(=O)N4CCCC(C)C4)cc3)sc2c1 (stereo not given),?,4µM*,-98*,-1%,2%
CCN(C(=O)c1ccc(N2CC3CC(C2)c2cccc(=O)n2C3)c(NC(=O)c2ccncc2)c1)c1cccc(C)c1 (stereo not given),.,.,-75*,-11%,-1%
CN1N=C(C(=O)NC2CCCc3c2cnn3-c2ccc(F)cc2F)CCC1=O (stereo not given),-13%,-10%,13,-8%,-2%
O=C1N(c2ccccc2)CCN1c1ccccc1,.,.,57,-11%,-11%
CC(C(=O)Nc1ccc(F)cc1Cl)N(C)CCOc1ccccc1 (stereo not given),3%,-9%,-61*,1%,1%
CCOc1cc2[nH]c(=O)n(Cc3ccc(C(=O)NCCCN4CCC(C)CC4)cc3)c(=O)c2cc1OCC,-9%,-13%,-64*,-3%,-1%
COc1ccc2sc(-c3ccc(SC)cc3)c(-c3ccc(O)cc3)c2c1,11µM*,?,-7,2%,.
COc1ccc(C(=O)Nc2ccccc2C(=O)NC(C(=O)NCc2ccco2)C(C)C)cc1 (stereo not given),-8%,.,-19,6%,3%
Cc1oc(/C=N/NS(=O)(=O)c2ccccc2)cc1Br,-17%,-25%,-30,-11%,-1%
N/C(=N\OC(=O)/C=C/c1ccccc1)c1ccccc1,-3%,-10%,54,-5%,14µM*
O=C(/C=C/c1ccco1)NCCc1ccc(F)cc1,-9%,?,-78*,0%,7%
CC1(C)Cc2ccccc2-c2nnc(SCC(=O)N3CCN(c4ccccc4)CC3)n21,.,.,-92*,-10%,0%
CCCCCC(=O)Nc1nc(C)c(-c2csc(Nc3ccc(Cl)cc3)n2)s1,?,?,?,-5%,-3%
CN(C)c1cc[n+](/C(C(=S)Nc2ccc(SC(F)F)cc2)=C(/[O-])c2ccccc2)cc1,.,.,?,-1%,6%
O=C1C=CC(=NN=C(c2ccccc2)c2ccccc2)C=C1,-4%,-7%,-80*,-1%,.
COc1cc2cc(CN(Cc3cccs3)C(=S)Nc3ccc(C)cc3)c(=O)[nH]c2cc1OC,-29%,-4%,-69*,-3%,3%
Cc1cc(C)c2c(c1)/C(=C/C(=O)c1ccc(Br)s1)C(=O)N2,.,.,-103*,1%,-3%
Nc1nc(-c2ccccc2)c(-c2ccccc2)s1,-8%,-11%,70,-13%,0%

# High-throughput results deposited in PubChem by National Center for Advancing Translational Sciences (NCATS).
